According to PubChem BioAssay (NCI):
Several values for one entry are separate records, joined by “and”; a condition that tells them apart may be missing. Equal values may be shown once. About 83,000 compounds went through this panel and 20% of them were active in at least one assay; those are over-represented in the sample as a whole.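 Growth was measured after 48 h exposure to one concentration of compound in 96-well plates. Values under 10 count as active.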 Activity calls are given as the source filed them.

Legend:
Experiment in all cases: NCI-60 one-dose screen, 48 h (100 = growth as untreated, 0 = no growth, -100 = all killed)
[1] = system: SR leukemia
[2] = system: RPMI-8226 leukemia; details: 10 µM unless noted
[3] = system: OVCAR-8 ovarian
[4] = system: OVCAR-5 ovarian; details: 10 µM unless noted
[5] = system: OVCAR-4 ovarian
[6] = system: SK-OV-3 ovarian; details: 10 µM unless noted
[7] = system: IGROV1 ovarian
[8] = system: OVCAR-3 ovarian
[9] = system: HS 578T breast
[10] = system: NCI/ADR-RES ovarian
[11] = system: T-47D breast; details: 10 µM unless noted
[12] = system: BT-549 breast
[13] = system: MDA-MB-435 melanoma
[14] = system: SW-620 colon
[15] = system: MCF7 breast
[16] = system: HCT-116 colon
[17] = system: HCC-2998 colon; details: 10 µM unless noted
[18] = system: KM12 colon

O=C(O)CN(CCN(CC(=O)O)CC(=O)O)CCN(CC(=O)O)CC(=O)O
growth ([1]; 10 µM unless noted): -21% (active) and 105% (inactive) and 101% (inactive) | growth [2]: 14.4% (inactive) and 102% (inactive) and 101% (inactive) | growth ([3]; 10 µM unless noted): -15.6% (active) and 97.9% (inactive) and 99.4% (inactive) | growth [4]: 89.8% (inactive) and 109% (inactive) | growth ([5]; 10 µM unless noted): 20.2% (inactive) and 105% (inactive) and 100% (inactive) | growth [6]: 0.709% (active) and 105% (inactive) and 108% (inactive) | growth ([7]; 10 µM unless noted): 15% (inactive) | growth ([8]; 10 µM unless noted): -17.3% (active) and 110% (inactive) and 108% (inactive) | growth ([9]; 10 µM unless noted): 7.28% (active) and 134% (inactive) | growth ([10]; 10 µM unless noted): -37.7% (active) and 110% (inactive) and 113% (inactive) | growth [11]: 9.23% (active) and 101% (inactive) | growth ([12]; 10 µM unless noted): -10.9% (active) and 92.1% (inactive) | growth ([13]; 10 µM unless noted): 17.1% (inactive) and 101% (inactive) | growth ([14]; 10 µM unless noted): 10.5% (inactive) and 109% (inactive) | growth ([15]; 10 µM unless noted): 18% (inactive) and 85.5% (inactive) and 101% (inactive) | growth ([16]; 10 µM unless noted): 3.66% (active) and 91.9% (inactive) and 100% (inactive) | growth [17]: 15.8% (inactive) and 105% (inactive) and 110% (inactive) | growth ([18]; 10 µM unless noted): 15.9% (inactive) and 112% (inactive) and 108% (inactive)

Oc1nc(NCCc2ccccc2)sc1/C=C1\C=Nc2ncccc21
growth ([1]; 10 µM unless noted): -1.51% (active) and 5.6% (active) | growth [2]: 38.7% (inactive) and 39.2% (inactive) | growth ([3]; 10 µM unless noted): 9.67% (active) and 14% (inactive) | growth [4]: 18.1% (inactive) and 37.8% (inactive) | growth ([5]; 10 µM unless noted): 32.3% (inactive) and 23.8% (inactive) | growth [6]: 2.11% (active) and 27% (inactive) | growth ([7]; 10 µM unless noted): 25.6% (inactive) and 14% (inactive) | growth ([8]; 10 µM unless noted): 3.41% (active) and 5.65% (active) | growth ([9]; 10 µM unless noted): 8.82% (active) and 8.78% (active) | growth ([10]; 10 µM unless noted): 58.4% (inactive) and 72.9% (inactive) | growth [11]: -1.34% (active) and 2.6% (active) | growth ([12]; 10 µM unless noted): 5.29% (active) and -7.9% (active) | growth ([13]; 10 µM unless noted): 18.5% (inactive) and 21% (inactive) | growth ([14]; 10 µM unless noted): 7.8% (active) and 9.88% (active) | growth ([15]; 10 µM unless noted): 2% (active) and 4% (active) | growth ([16]; 10 µM unless noted): 5.84% (active) and 9.69% (active) | growth [17]: 66.2% (inactive) and 53.9% (inactive)

N/C(=N\N=C\c1ccc2c(c1)OCO2)N/N=C\c1ccc2c(c1)OCO2
growth ([1]; 10 µM unless noted): -8.73% (active) | growth [2]: 98.5% (inactive) and 67.3% (inactive) | growth ([3]; 10 µM unless noted): 102% (inactive) and 95% (inactive) | growth [4]: 122% (inactive) and 96.9% (inactive) | growth ([5]; 10 µM unless noted): 93.8% (inactive) | growth [6]: 118% (inactive) and 111% (inactive) | growth ([7]; 10 µM unless noted): 112% (inactive) and 96.8% (inactive) | growth ([8]; 10 µM unless noted): 126% (inactive) and 101% (inactive) | growth ([9]; 10 µM unless noted): 115% (inactive) and 92.5% (inactive) | growth ([10]; 10 µM unless noted): 101% (inactive) and 82.6% (inactive) | growth [11]: 112% (inactive) and 107% (inactive) | growth ([12]; 10 µM unless noted): 95.6% (inactive) and 67.7% (inactive) | growth ([13]; 10 µM unless noted): 81.2% (inactive) and 65.5% (inactive) | growth ([14]; 10 µM unless noted): 101% (inactive) and 75.2% (inactive) | growth ([15]; 10 µM unless noted): 94% (inactive) and 56% (inactive) | growth ([16]; 10 µM unless noted): 97.6% (inactive) and 48.8% (inactive) | growth [17]: 103% (inactive) and 86.1% (inactive) | growth ([18]; 10 µM unless noted): 93.5% (inactive) and 70.3% (inactive)

OCCN1CCN(CCCN2c3ccccc3Sc3ccc(Cl)cc32)CC1
growth ([1]; 10 µM unless noted): 36.6% (inactive) | growth [2]: 37.6% (inactive) and 68.9% (inactive) | growth ([3]; 10 µM unless noted): 89.3% (inactive) and 107% (inactive) | growth [4]: 61.3% (inactive) and 90.7% (inactive) | growth ([5]; 10 µM unless noted): 74.2% (inactive) and 69.8% (inactive) | growth [6]: 70% (inactive) and 87.5% (inactive) | growth ([7]; 10 µM unless noted): 47.7% (inactive) and 57.8% (inactive) | growth ([8]; 10 µM unless noted): 83% (inactive) and 81.5% (inactive) | growth ([9]; 10 µM unless noted): 63.1% (inactive) and 72.3% (inactive) | growth ([10]; 10 µM unless noted): 60.9% (inactive) and 76% (inactive) | growth [11]: 66% (inactive) and 84.1% (inactive) | growth ([12]; 10 µM unless noted): 59.1% (inactive) and 74.7% (inactive) | growth ([13]; 10 µM unless noted): -11.6% (active) and 26.5% (inactive) | growth ([14]; 10 µM unless noted): 80.6% (inactive) and 83.8% (inactive) | growth ([15]; 10 µM unless noted): 77.2% (inactive) | growth ([16]; 10 µM unless noted): 35.1% (inactive) and 66.7% (inactive) | growth [17]: 15.2% (inactive) and 70.6% (inactive) | growth ([18]; 10 µM unless noted): 71.4% (inactive) and 80.5% (inactive)

Cc1[nH]c(-c2nc3ccccc3[nH]2)c(C)c1C(=O)NC(C)C1CCCCC1 (centres undefined)
growth ([1]; 10 µM): 69% (inactive) | growth ([1]; 100 µM): -44.3% (active) | growth [2]: -65.3% [100 µM] (active) | growth ([3]; 10 µM): 96.9% (inactive) | growth ([3]; 100 µM): -61.5% (active) | growth ([5]; 10 µM): 92.1% (inactive) | growth ([5]; 100 µM): -84.1% (active) | growth [6]: -77.6% [100 µM] (active) | growth ([7]; 10 µM): 90.9% (inactive) | growth ([7]; 100 µM): -67.8% (active) | growth ([8]; 10 µM): 90% (inactive) | growth ([8]; 100 µM): -86.9% (active) | growth ([9]; 10 µM): 82.8% (inactive) | growth ([9]; 100 µM): -39% (active) | growth ([10]; 10 µM): 85.5% (inactive) | growth ([10]; 100 µM): -79.7% (active) | growth ([12]; 10 µM): 95.5% (inactive) | growth ([12]; 100 µM): -81.6% (active) | growth ([13]; 10 µM): 37.5% (inactive) | growth ([13]; 100 µM): -94.8% (active) | growth ([14]; 10 µM): 92.9% (inactive) | growth ([14]; 100 µM): -68.8% (active) | growth ([15]; 10 µM): 71.1% (inactive) | growth ([15]; 100 µM): -73.7% (active) | growth ([16]; 10 µM): 85.5% (inactive) | growth ([16]; 100 µM): -76.8% (active) | growth ([18]; 10 µM): 84.4% (inactive) | growth ([18]; 100 µM): -91.8% (active)
